Experimental data: the supplement of paper PMC6124720
Where a name gives a salt, the structure may show the parent alone.

System: Pseudogymnoascus destructans 20631-21
Assay: growth activity index (DuctApe, 0 = no growth, 9 = maximal growth) (index 0-9); higher = more fungal growth (less inhibition), active = 0 or less; extreme values may be limits of the assay
Conditions: temperature: 13 °C, YPD
[1] = concentration level (1-4, increasing; Biolog proprietary): 1
[2] = concentration level (1-4, increasing; Biolog proprietary): 2
[3] = concentration level (1-4, increasing; Biolog proprietary): 3
[4] = concentration level (1-4, increasing; Biolog proprietary): 4
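Also: biolog Phenotype Microarray plates PM21–25, OD595 followed daily over 11 days, growth curves converted to index, mean of two independent experiments.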

SMILES | growth activity index [1] | growth activity index [2] | growth activity index [3] | growth activity index [4]
O=C(O)C(O)C(O)C(=O)O (stereo not given) [Tartaric acid] (Biolog plate: PM25) | 3.33 (inactive) | 2 (inactive) | 4.33 (inactive) | 1.33 (inactive)
Cn1c(=O)c2c(ncn2C)n(C)c1=O [Caffeine] (Biolog plate: PM22) | 5 (inactive) | 4 (inactive) | 0 (active) | 0 (active)
Nc1c2ccccc2nc2ccccc12 [9-Aminoacridine] (Biolog plate: PM24) | 5 (inactive) | 5.33 (inactive) | 7 (inactive) | 9 (inactive)
CCCCCCCCCCCCCCCCOP(=O)([O-])OCC[N+](C)(C)C [Miltefosine] (Biolog plate: PM22) | 5 (inactive) | 3 (inactive) | 0 (active) | 0 (active)
O=S(O)(O)=S [Sodium Thiosulfate] (Biolog plate: PM23) | 5 (inactive) | 4.33 (inactive) | 1.67 (inactive) | 0 (active)
CC(=O)OCC1=C(C(=O)O)N2C(=O)[C@@H](NC(=O)Cc3cccs3)[C@H]2SC1 [Cephalotin] (Biolog plate: PM22) | 5.67 (inactive) | 5 (inactive) | 5 (inactive) | 1 (inactive)
CN1CCN(CCCN2c3ccccc3Sc3ccc(C(F)(F)F)cc32)CC1 [Trifluoperazine] (Biolog plate: PM21) | 0 (active) | 0.25 (inactive) | 3.5 (inactive) | 6.25 (inactive)
CN(C)CCC=C1c2ccccc2CCc2ccccc21 [Amitriptyline] (Biolog plate: PM25) | 0 (active) | 0 (active) | 2.67 (inactive) | 6.33 (inactive)
CN(C)C(=O)/N=N/C(=O)N(C)C [Diamide] (Biolog plate: PM21) | 5.75 (inactive) | 5 (inactive) | 0 (active) | 0 (active)
COc1cc(/C=C/C(=O)O)ccc1O [Ferulic acid] (Biolog plate: PM25) | 1 (inactive) | 0 (active) | 0 (active) | 1 (inactive)
O=C([O-])CC(O)(CC(=O)[O-])C(=O)[O-].[Na+].[Na+].[Na+] [Citric acid Trisodium Salt] (Biolog plate: PM25) | 4 (inactive) | 4.67 (inactive) | 4 (inactive) | 5.67 (inactive)
OCC1OC(O)CC(O)C1O [2-Deoxy-D-glucose] (Biolog plate: PM23) | 4.67 (inactive) | 5 (inactive) | 5 (inactive) | 4.33 (inactive)
O=c1[nH]c(=O)n([C@H]2C[C@H](O)[C@@H](CO)O2)cc1F [Fluorodeoxyuridine] (Biolog plate: PM25) | 4.67 (inactive) | 3.67 (inactive) | 4.33 (inactive) | 3 (inactive)
O=C(O)CN(CC(=O)O)c1ccccc1OCCOc1ccccc1N(CC(=O)O)CC(=O)O (Biolog plate: PM22) | 4.67 (inactive) | 1.67 (inactive) | 1.33 (inactive) | 0.667 (inactive)
CC(CN1c2ccccc2Sc2ccccc21)N(C)C (stereo not given) [Promethazine] (Biolog plate: PM21) | 4.75 (inactive) | 0 (active) | 1 (inactive) | 6 (inactive)
O.O=S(=O)([O-])[O-].O=S(=O)([O-])[O-].O=S(=O)([O-])[O-].[Al+3].[Al+3] [Aluminum sulfate] (Biolog plate: PM24) | 2 (inactive) | 4 (inactive) | 6 (inactive) | 7 (inactive)
O=C(O)CN(CCN(CC(=O)O)CC(=O)O)CC(=O)O (Biolog plate: PM21) | 5 (inactive) | 5 (inactive) | 5 (inactive) | 5 (inactive)
O=[Si](O)O [Sodium metasilicate] (Biolog plate: PM24) | 4.33 (inactive) | 2.67 (inactive) | 2.67 (inactive) | 3.33 (inactive)
N[C@@H]1CONC1=O [D-Cycloserine] (Biolog plate: PM21) | 4 (inactive) | 5 (inactive) | 4.25 (inactive) | 0 (active)
CN[C@@H]1[C@@H](O[C@H]2O[C@H](CO)[C@@H](N)[C@H](O)[C@H]2O)OC2C[C@@H](N)[C@@H](O[C@H]3[C@H](O)[C@@H](O)[C@H](N)C[C@@H]3N)OC2[C@@H]1O (stereo not given in full) [Apramycin] (Biolog plate: PM24) | 5 (inactive) | 4.33 (inactive) | 7.67 (inactive) | 4.33 (inactive)

SMILES | growth activity index [1] | growth activity index [2] | growth activity index [3] | growth activity index [4]
CCCCCCCCCCCC[N+](C)(C)CCOc1ccccc1 [Domiphen bromide] (Biolog plate: PM21) | 4 (inactive) | 2 (inactive) | 0 (active) | 0 (active)
NC(=O)NO [Hydroxyurea] (Biolog plate: PM25) | 1 (inactive) | 0.333 (inactive) | 0 (active) | 0 (active)
N.N.O=S(=O)(O)O [Ammonium Sulfate] (Biolog plate: PM23) | 4.33 (inactive) | 5.33 (inactive) | 4 (inactive) | 2.67 (inactive)
NC(N)=O [Urea hydrogen peroxide] (Biolog plate: PM22) | 4.67 (inactive) | 4 (inactive) | 4.67 (inactive) | 4.33 (inactive)
NNC(=O)c1ccncc1 [Isoniazid] (Biolog plate: PM24) | 5 (inactive) | 5 (inactive) | 4 (inactive) | 0.333 (inactive)
CCCCCCCC(=O)[O-].[Na+] [Sodium Caprylate] (Biolog plate: PM23) | 1 (inactive) | 3.33 (inactive) | 4 (inactive) | 4 (inactive)
O=C(O)CC(O)C(=O)O (stereo not given) [Malic acid] (Biolog plate: PM25) | 4 (inactive) | 5 (inactive) | 2.67 (inactive) | 1.33 (inactive)
Clc1ccc(COC(Cn2ccnc2)c2ccc(Cl)cc2Cl)c(Cl)c1 (stereo not given) [Miconazole Nitrate] (Biolog plate: PM24) | 4.67 (inactive) | 0.333 (inactive) | 0.333 (inactive) | 0 (active)
N=C(N)c1ccc(OCCCCCOc2ccc(C(=N)N)cc2)cc1 [Pentamidine Isethionate] (Biolog plate: PM24) | 0.333 (inactive) | 5.33 (inactive) | 8 (inactive) | 8 (inactive)
NCC(=O)O [Glycine hydrochloride] (Biolog plate: PM23) | 5 (inactive) | 4 (inactive) | 2 (inactive) | 2 (inactive)
CN(C)CCCN1c2ccccc2Sc2ccc(Cl)cc21 [Chlorpromazine] (Biolog plate: PM23) | 5 (inactive) | 0 (active) | 0 (active) | 2 (inactive)
[F-].[Na+] [Sodium Fluoride] (Biolog plate: PM24) | 4.33 (inactive) | 4.67 (inactive) | 5.33 (inactive) | 4.67 (inactive)
NC[C@H]1O[C@H](O[C@H]2[C@H](O)[C@@H](O[C@H]3O[C@H](CO)[C@@H](O)[C@H](N)[C@H]3O)[C@H](N)C[C@@H]2N)[C@H](N)C[C@@H]1O [Tobramycin] (Biolog plate: PM25) | 5 (inactive) | 5 (inactive) | 5 (inactive) | 1 (inactive)
NC(CO)C(=O)NO (racemic) [DL-Serine hydroxamate] (Biolog plate: PM22) | 4.33 (inactive) | 4 (inactive) | 0 (active) | 0 (active)
O=c1[nH]cc(F)c(=O)[nH]1 [5-Fluorouracil] (Biolog plate: PM25) | 4.67 (inactive) | 5 (inactive) | 5.33 (inactive) | 6 (inactive)
O.O.O.O.O.O.[Cl-].[Cl-].[Mg+2] [Magnesium chloride] (Biolog plate: PM21) | 4 (inactive) | 4 (inactive) | 4 (inactive) | 2.25 (inactive)
NC[C@@H]1O[C@H](O[C@H]2[C@@H](O)[C@H](O[C@@H]3[C@@H](O)[C@H](N)C[C@H](N)[C@H]3O[C@H]3O[C@H](CO)[C@@H](O)[C@H](O)[C@H]3N)O[C@@H]2CO)[C@H](N)[C@@H](O)[C@@H]1O [Paromomycin] (Biolog plate: PM22) | 1 (inactive) | 1 (inactive) | 0.667 (inactive) | 0 (active)
O=C([O-])c1ccccc1.[Na+] [Sodium Benzoate] (Biolog plate: PM24) | 4 (inactive) | 5 (inactive) | 4.67 (inactive) | 4.67 (inactive)
O=C(O)/C=C/C(=O)O [Fumaric acid] (Biolog plate: PM25) | 4.33 (inactive) | 4 (inactive) | 4 (inactive) | 4 (inactive)
COc1ccc2cc3[n+](cc2c1OC)CCc1cc2c(cc1-3)OCO2 [Berberine Chloride] (Biolog plate: PM24) | 4 (inactive) | 4.67 (inactive) | 0.333 (inactive) | 0.667 (inactive)
